Structures are written as SMILES. Activity calls are given as the source filed them.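 Rule for the calls: active = Her2 level under about 52% in both replicate screens, with viability over 70% of control (limit read from the data); inconclusive = Her2 under the limit in one screen only, or viability under 70%; inactive = Her2 level above the set limit.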

Chain of Receptor tyrosine-protein kinase erbB-2 (Homo sapiens) (P04626 whole entry, looked up): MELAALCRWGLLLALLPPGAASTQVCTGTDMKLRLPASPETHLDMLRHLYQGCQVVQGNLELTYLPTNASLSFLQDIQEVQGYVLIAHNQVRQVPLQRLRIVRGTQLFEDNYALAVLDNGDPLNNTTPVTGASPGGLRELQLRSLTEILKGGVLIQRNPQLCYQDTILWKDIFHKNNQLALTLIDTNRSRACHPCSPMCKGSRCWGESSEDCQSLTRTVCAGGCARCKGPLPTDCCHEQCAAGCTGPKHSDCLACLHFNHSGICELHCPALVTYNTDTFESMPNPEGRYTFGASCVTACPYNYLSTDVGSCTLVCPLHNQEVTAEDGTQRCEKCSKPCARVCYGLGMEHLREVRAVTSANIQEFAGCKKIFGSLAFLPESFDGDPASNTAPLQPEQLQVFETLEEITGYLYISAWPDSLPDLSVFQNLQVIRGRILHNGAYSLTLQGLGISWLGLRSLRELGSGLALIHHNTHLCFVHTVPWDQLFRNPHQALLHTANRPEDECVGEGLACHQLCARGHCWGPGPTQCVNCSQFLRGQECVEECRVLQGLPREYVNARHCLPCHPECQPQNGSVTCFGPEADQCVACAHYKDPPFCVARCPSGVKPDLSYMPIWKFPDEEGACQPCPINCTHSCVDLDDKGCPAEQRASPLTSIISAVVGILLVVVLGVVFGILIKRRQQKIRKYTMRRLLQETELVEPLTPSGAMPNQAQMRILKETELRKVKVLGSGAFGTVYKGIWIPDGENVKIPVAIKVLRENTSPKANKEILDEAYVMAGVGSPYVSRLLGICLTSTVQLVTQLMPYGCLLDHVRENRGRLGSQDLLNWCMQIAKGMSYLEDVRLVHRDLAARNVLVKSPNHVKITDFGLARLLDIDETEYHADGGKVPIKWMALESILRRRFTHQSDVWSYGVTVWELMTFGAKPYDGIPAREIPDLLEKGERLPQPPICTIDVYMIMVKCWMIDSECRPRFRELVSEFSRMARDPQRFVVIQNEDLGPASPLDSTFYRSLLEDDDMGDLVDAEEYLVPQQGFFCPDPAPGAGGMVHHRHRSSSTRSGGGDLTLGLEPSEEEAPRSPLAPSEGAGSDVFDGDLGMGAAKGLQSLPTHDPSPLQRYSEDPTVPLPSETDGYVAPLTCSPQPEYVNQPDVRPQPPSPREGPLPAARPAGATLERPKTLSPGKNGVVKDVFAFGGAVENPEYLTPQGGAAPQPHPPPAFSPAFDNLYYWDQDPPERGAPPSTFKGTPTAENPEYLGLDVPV

Tested on in one experiment: not listed separately
The experiment can be described thus: Her2 expression decrease, cell viability multiplex – SKBR3 breast tumor cells, AlphaScreen, ATP viability, primary screen (AID 461).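 For Her2 level: lower value means less Her2 protein in the cells.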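 For viability: percent of carrier control wells set as 100% viability.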 The settings on record: SKBR3 Her2 protein level, 18-24 h, measured here: SKBR3 viability, ATP luminescence, at 10 µM.
Regarding `CCSc1nc2ccccc2n1CCC(=O)O`, the viability is 99%.

Consider `C=CCN(CC=C)C(=O)CN1C(=O)c2ccccc2C1=O`, for which the viability was determined as 125%.

As for `CCOC(=O)N1CCN(CC(=O)Nc2c(C(=O)OC)[nH]c3cccc(Cl)c23)CC1`, the viability stood at 102%.

As for `CC(=O)Nc1ccc(NC(=O)C(C)Oc2ccccc2F)cc1` (stereo not drawn), the viability was 102%.

`CCCCC(=O)Nc1c(O)c2ccccc2[nH]c1=O`: the viability was 95.5%.

In the case of `O=C(Cc1ccc(Br)cc1)N1CCCCCC1`, the viability amounted to 108%.

Take `CC1=C(C(=O)NCc2ccccn2)C2(CCC(C)CC2)OC1=O` (stereo not drawn): the viability was 94.5%.

With `Cc1nc(C)c(C(=O)Nc2ccc(Oc3ccccc3)cc2)o1`, the viability came to 94.5%.

For `Cc1ccc2c(c1)sc1ncc(NC(=O)c3ccccc3)c(=O)n12`, the viability was determined as 88.5%.

In the case of `Cc1ccc2cc(CN(CC(C)C)C(=O)C3CCCO3)c(=O)[nH]c2c1` (stereo not drawn), the viability was 95%.

Take `O=C(NCC1CCCO1)c1cccc(N2C(=O)C3C4C=CC(C4)C3C2=O)c1` (stereo not drawn): the viability came to 110%.

On to `CCOC(=O)c1sc2nc3c(cc2c1N)COC(C)(C)C3`, for which the viability turned out to be 97%.

Turning to `CCCCn1c(SCC(=O)NCc2ccccc2)nc2ccc(N3CCOCC3)cc2c1=O`, the viability worked out at 80%.

For `Cc1ccccc1-c1nc(CS(=O)(=O)CC(=O)N(C)C2CCCCC2)c(C)o1`, the viability turned out to be 108%.

Turning to `COC1CCCCC1NS(=O)(=O)c1ccccc1` (stereo not drawn), the viability worked out at 106%.

In the case of `O=C(CSc1nc2ccccc2nc1SCC(=O)N1CCOCC1)N1CCOCC1`, the viability stood at 100%.

For the compound `Cc1ccccc1-c1nc(CS(=O)(=O)CC(=O)NCc2ccccc2)c(C)o1`, the viability was 93.5%.

Take `Cc1ccc(S(=O)(=O)N2CCN(C(=O)CN3CCOCC3)C2C(C)C)cc1` (stereo not drawn): the viability is 99.5%.

Regarding `CC(CN1CCCCC1)OC(=O)c1ccc2c(c1)OCO2` (stereo not drawn), the viability came out at 104%.

Turning to `CCOC(=O)N1CCN(C(=O)CN(C)S(=O)(=O)c2ccc(OC)c(OC)c2)CC1`, the viability worked out at 100%.

As to `CC1(C)CC(=O)CC(C)(C)N1OC(=O)c1ccccn1`, the viability was determined as 106%.

For the compound `Cc1cccc(NC(=O)CC2NC3CCCCC3NC2=O)c1` (stereo not drawn), the viability was determined as 99.5%.

For `O=C(CS(=O)(=O)c1cn(Cc2ccc(Cl)cc2)c2ccccc12)N1CCOCC1`, the viability came to 84%.

Take `Cc1cccc(-n2ncc3c(N)ncnc32)c1`: the viability came out at 94.5%.

As for `O=C(CN1CCN(c2nc(-c3ccccc3)cs2)CC1)Nc1ccc2c(c1)OCO2`, the viability came to 90.5%.

On to `CCC12CN3CC(CC)(CN(C1)C3c1ccc(OC(C)C)cc1)C2=O` (stereo not drawn), for which the viability stood at 94%.

Regarding `Cc1c(/C(O)=C2/C(=O)C(=O)N(CCN3CCOCC3)C2c2cccs2)cnn1-c1ccccc1` (stereo not drawn), the viability was found to be 88%.

As to `c1cc2c(cc1C1=Nn3c(nnc3C3CCCCC3)SC1)OCO2`, the viability is 133%.

In the case of `COc1ccc(CNC(=O)C(c2ccco2)N(Cc2cccs2)C(=O)Cc2cccs2)cc1` (stereo not drawn), the viability was 96.5%.

Take `Cc1cccc(NC(=O)c2cc3ccccc3o2)c1`: the viability came out at 142%.

For `COc1ccc(S(=O)(=O)NCCOc2ccccc2)cc1OC`, the viability worked out at 94%.

As for `Cc1nc(SC2C=CS(=O)(=O)C2)n[nH]1` (stereo not drawn), the viability came out at 104%.

Take `O=C1c2ccccc2C(Nc2ccc3nc(-c4cccnc4)[nH]c3c2)N1Cc1ccco1` (stereo not drawn): the viability stood at 88.5%.

With `Cc1ccc(NC(=O)CSc2nnc(CCCCCNC(=O)OC(C)(C)C)o2)c(C)c1`, the viability worked out at 112%.

In the case of `O=S(=O)(NCC1CCCO1)c1ccc(S(=O)(=O)N2CCc3ccccc3C2)cc1` (stereo not drawn), the viability amounted to 90%.

Consider `COC(=O)c1ccc(C(=O)OC)c(NC(=O)Nc2ccc3c(c2)OCO3)c1`, for which the viability is 86.5%.

For `CCN(CC(=O)NCc1cccs1)C(=O)c1cc(S(=O)(=O)N2CCOCC2)ccc1C`, the viability was 89.5%.

As to `COc1ccc(-c2c3c(=O)n(C)c(=O)n(C)c3cn2-c2cccc(OC)c2)cc1`, the viability turned out to be 105%.

Turning to `CCOC(=O)CCC(=O)Nc1ccc(S(=O)(=O)N2CCCC2)cc1`, the viability was 94.5%.

A further experiment concerns the target Receptor tyrosine-protein kinase erbB-2 (Homo sapiens) (UniProt P04626). Described as above. To be noted: 18-24 h, at 10 µM, stronger effect = lower value.
With `CCSc1nc2ccccc2n1CCC(=O)O`, the Her2 level is 91.5% (inactive).

As to `C=CCN(CC=C)C(=O)CN1C(=O)c2ccccc2C1=O`, the Her2 level was 89.5% (inactive).

In the case of `CCOC(=O)N1CCN(CC(=O)Nc2c(C(=O)OC)[nH]c3cccc(Cl)c23)CC1`, the Her2 level is 97.5% (inactive).

For the compound `CC(=O)Nc1ccc(NC(=O)C(C)Oc2ccccc2F)cc1` (stereo not drawn), the Her2 level is 102% (inactive).

For the compound `CCCCC(=O)Nc1c(O)c2ccccc2[nH]c1=O`, the Her2 level is 107% (inactive).

As for `O=C(Cc1ccc(Br)cc1)N1CCCCCC1`, the Her2 level was 106% (inactive).

Regarding `CC1=C(C(=O)NCc2ccccn2)C2(CCC(C)CC2)OC1=O` (stereo not drawn), the Her2 level was 99% (inactive).

Turning to `Cc1nc(C)c(C(=O)Nc2ccc(Oc3ccccc3)cc2)o1`, the Her2 level is 82% (inactive).

On to `Cc1ccc2c(c1)sc1ncc(NC(=O)c3ccccc3)c(=O)n12`, for which the Her2 level is 87% (inactive).

In the case of `Cc1ccc2cc(CN(CC(C)C)C(=O)C3CCCO3)c(=O)[nH]c2c1` (stereo not drawn), the Her2 level is 98% (inactive).

With `O=C(NCC1CCCO1)c1cccc(N2C(=O)C3C4C=CC(C4)C3C2=O)c1` (stereo not drawn), the Her2 level was 94% (inactive).

Turning to `CCOC(=O)c1sc2nc3c(cc2c1N)COC(C)(C)C3`, the Her2 level is 92% (inactive).

With `CCCCn1c(SCC(=O)NCc2ccccc2)nc2ccc(N3CCOCC3)cc2c1=O`, the Her2 level is 89.5% (inactive).

`Cc1ccccc1-c1nc(CS(=O)(=O)CC(=O)N(C)C2CCCCC2)c(C)o1`: the Her2 level was 104% (inactive).

As for `COC1CCCCC1NS(=O)(=O)c1ccccc1` (stereo not drawn), the Her2 level was 96.5% (inactive).

Turning to `O=C(CSc1nc2ccccc2nc1SCC(=O)N1CCOCC1)N1CCOCC1`, the Her2 level was 98% (inactive).

For the compound `Cc1ccccc1-c1nc(CS(=O)(=O)CC(=O)NCc2ccccc2)c(C)o1`, the Her2 level was 100% (inactive).

Take `Cc1ccc(S(=O)(=O)N2CCN(C(=O)CN3CCOCC3)C2C(C)C)cc1` (stereo not drawn): the Her2 level was 102% (inactive).

Regarding `CC(CN1CCCCC1)OC(=O)c1ccc2c(c1)OCO2` (stereo not drawn), the Her2 level is 96% (inactive).

Consider `CCOC(=O)N1CCN(C(=O)CN(C)S(=O)(=O)c2ccc(OC)c(OC)c2)CC1`, for which the Her2 level was 94.5% (inactive).

`CC1(C)CC(=O)CC(C)(C)N1OC(=O)c1ccccn1`: the Her2 level is 94% (inactive).

Consider `Cc1cccc(NC(=O)CC2NC3CCCCC3NC2=O)c1` (stereo not drawn), for which the Her2 level was 102% (inactive).

`O=C(CS(=O)(=O)c1cn(Cc2ccc(Cl)cc2)c2ccccc12)N1CCOCC1`: the Her2 level was 92.5% (inactive).

For the compound `Cc1cccc(-n2ncc3c(N)ncnc32)c1`, the Her2 level is 83.5% (inactive).

On to `O=C(CN1CCN(c2nc(-c3ccccc3)cs2)CC1)Nc1ccc2c(c1)OCO2`, for which the Her2 level was 99% (inactive).

Take `CCC12CN3CC(CC)(CN(C1)C3c1ccc(OC(C)C)cc1)C2=O` (stereo not drawn): the Her2 level was 92% (inactive).

Consider `Cc1c(/C(O)=C2/C(=O)C(=O)N(CCN3CCOCC3)C2c2cccs2)cnn1-c1ccccc1` (stereo not drawn), for which the Her2 level is 114% (inactive).

On to `c1cc2c(cc1C1=Nn3c(nnc3C3CCCCC3)SC1)OCO2`, for which the Her2 level was 108% (inactive).

Regarding `COc1ccc(CNC(=O)C(c2ccco2)N(Cc2cccs2)C(=O)Cc2cccs2)cc1` (stereo not drawn), the Her2 level is 86.5% (inactive).

As for `Cc1cccc(NC(=O)c2cc3ccccc3o2)c1`, the Her2 level was 114% (inactive).

Regarding `COc1ccc(S(=O)(=O)NCCOc2ccccc2)cc1OC`, the Her2 level is 90.5% (inactive).

As to `Cc1nc(SC2C=CS(=O)(=O)C2)n[nH]1` (stereo not drawn), the Her2 level is 88% (inactive).

`O=C1c2ccccc2C(Nc2ccc3nc(-c4cccnc4)[nH]c3c2)N1Cc1ccco1` (stereo not drawn): the Her2 level was 108% (inactive).

Consider `Cc1ccc(NC(=O)CSc2nnc(CCCCCNC(=O)OC(C)(C)C)o2)c(C)c1`, for which the Her2 level was 87% (inactive).

Take `O=S(=O)(NCC1CCCO1)c1ccc(S(=O)(=O)N2CCc3ccccc3C2)cc1` (stereo not drawn): the Her2 level was 93.5% (inactive).

Turning to `COC(=O)c1ccc(C(=O)OC)c(NC(=O)Nc2ccc3c(c2)OCO3)c1`, the Her2 level is 106% (inactive).

On to `CCN(CC(=O)NCc1cccs1)C(=O)c1cc(S(=O)(=O)N2CCOCC2)ccc1C`, for which the Her2 level is 118% (inactive).

In the case of `COc1ccc(-c2c3c(=O)n(C)c(=O)n(C)c3cn2-c2cccc(OC)c2)cc1`, the Her2 level was 97% (inactive).

`CCOC(=O)CCC(=O)Nc1ccc(S(=O)(=O)N2CCCC2)cc1`: the Her2 level is 102% (inactive).

The values above are taken from PubChem BioAssay.
